A selection: hits, their analogues and other compounds. The true share with any hit is near 19%.
IL1B secr inh – blocks inflammasome-driven IL-1 beta release; 360,000 compounds, 4.7% hits; activity change, % at 57.5 µM; THP-1 LPS/ATP IL-1B secretion, AlphaLISA, 16 h; hits give low values; in the data active means activity change below about -50%; inconclusive means mostly about -30% to -49%
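THP-1 cells pretreated 1 hr with compounds (up to 57.5 uM final), then stimulated with LPS (250 ng/mL final) plus ATP (1.25 mM final); secreted IL-1B measured by AlphaLISA after 16 hr, decreased signal indicating inhibition.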
HT1080 IDH1KD tx – HT-1080 IDH1 knockdown cell toxicity (counter line). Potency, µM (doses to about 46.1 µM), for the others: at the highest dose activity, negative = toxicity, most hits filed as cytotoxic. HT-1080 IDH1 knockdown viability, ATP luminescence, 48 h. 360,000 compounds, 2% hits;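 further: potency means the concentration at half of the fitted maximal effect; 0% = DMSO wells and -100% = cell-free medium wells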
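In this qHTS, HT-1080 cells depleted of IDH1 are exposed for 48 h at 37 °C to compound titrations. Toxicity is scored from CellTiter-Glo luminescence, with DMSO as full viability and medium alone as none.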
DT40 TDP1 no CPT – qHTS for Inhibitors of human tyrosyl-DNA phosphodiesterase 1 (TDP1): qHTS in cells in absence of CPT; 420,000 compounds, 15% hits; Potency, µM (doses to about 46.2 µM), for inactives: top-dose activity change, negative = growth inhibition, usual class: inhibitors; DT40 Tdp1-/- hTDP1 cells, no CPT, ATP luminescence, 48 h; further: potency means the concentration at half of the fitted maximal effect; nearly all actives have a fitted effect of over 55% in size
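DT40 Tdp1-/-;hTDP1 cells, no CPT (DMSO vehicle only), 400 cells/well; compounds pin-transferred; ≥48 hr, 37 °C; CellTiter-Glo 30 min RT dark, luminescence read.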
HT1080NT lethal – kills 2HG-producing HT-1080-NT fibrosarcoma cells | HT-1080-NT fibrosarcoma viability, CellTiter-Glo ATP luminescence, 48 h | Potency, µM (titrated, usually from 46.1 µM), inactives show at the top dose activity, negative = less viability, hits mostly cytotoxic | 360,000 compounds, 1.6% hits | AID 686970;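 further: NT is the 2HG producing partner of a matched IDH1 knockdown line; potency means the concentration at half of the fitted maximal effect; 0% = DMSO-treated cells and -100% = media-only wells without cells; nearly all actives have a fitted effect of over 55% in size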
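Read-out is CellTiter-Glo luminescence after 10 minutes at room temperature, following 48 hours' compound treatment of HT-1080-NT cells (750 cells/well, RPMI, 5% FBS, 37 degrees C).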
TDP1 cell CPT – DT40-hTDP1 cell growth loss with CPT | 420,000 compounds, 12% hits | Potency, µM (series often up to 46.2 µM), without a hit: at the top dose activity change, negative = growth inhibition, most hits filed as inhibitors | AID 686979 | chicken DT40 Tdp1-/-;hTDP1 cells + 20 nM CPT, ATP luminescence, 48 h; further: potency means the concentration at half of the fitted maximal effect; nearly all actives have a fitted effect of over 55% in size
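Chicken DT40 Tdp1-/- cells stably complemented with human TDP1 were seeded at 400 cells/well in medium containing 20 nM camptothecin, exposed to pin-transferred compounds, and grown at 37 °C for at least 48 hr. Viability was read as ATP luminescence.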
An asterisk follows results filed as active; u = inconclusive; x = no result shown; ! = not active in a repeat. Unless noted, the call rests on the fitted dose curve; in most records, active means well fitted curve in the direction sought with a large enough effect; inconclusive means small, poorly fitted or top-dose-only effect, or another doubt; inactive means no such curve, though single readings can be large; an effect the other way counts as inactive or inconclusive. Unless noted, on the % scale 0 is the no-effect control and ±100 the full control effect.

SMILES	IL1B secr inh	HT1080 IDH1KD tx	DT40 TDP1 no CPT	HT1080NT lethal	TDP1 cell CPT
CN(C)C(=S)SSC(=S)N(C)C	24	u	0.15µM*	u	0.15µM*
COc1ccc(C=C2C(=O)NC(=S)NC2=O)cc1	0	1%	u	-3%	u
C[C@H](CO)N1C[C@H](C)[C@@H](CN(C)S(=O)(=O)c2cccs2)Oc2ccc(NC(=O)Nc3ccc4c(c3)OCO4)cc2C1=O	u	-6%	18µM*	0%	21µM*
CCN(CC)S(=O)(=O)c1ccc(C(=O)NC(=S)N2CCN(c3ccccc3O)CC2)cc1	-20	-16%	18µM*	-7%	u
O=C1CN=C(c2ccccc2)c2cc([N+](=O)[O-])ccc2N1	-78*	-3%	3%	6%	-21%
CSc1nc(N)c(N=Nc2ccc([As](=O)(O)O)cc2)c(=O)[nH]1	u	8%	u	5%	-11%
CCNc1nc(Cl)nc(NCC)n1	x	x	-5%	x	8%
COc1cccc(C2SCC(=O)Nc3c2c(C)nn3-c2ccc(C)c(Cl)c2)c1OC (configuration not stated)	x	x	21µM*	x	21µM*
CC(C)CCCn1c(O)c(/C=C2/C=CC=N2)c(=O)[nH]c1=O	-18	16µM*	5.2µM*	18µM*	5.8µM*
Cc1cccc(NC(=O)c2ccc(F)c(S(=O)(=O)N3CCN(c4ccc(F)cc4)CC3)c2)c1	x	x	16µM*	x	u
COc1ccc(Cn2c(O)c(C=Nc3c(C)n(C)n(-c4ccccc4)c3=O)c(=O)[nH]c2=O)cc1	5	3%	-1%	2%	u
CC1=CC(=O)C2=C(C)C[C@H](O)[C@@H]3[C@H](OC(=O)[C@H]3C)[C@@H]12	-79*	1%	16%	16%	6%
O=C1NC(=S)NC(=O)C1=Cc1c(Cl)cccc1Cl	-99*	-23%	16µM*	-3%	10µM*
COc1ccc(C(O)c2ccccc2OP(=O)(N(C)C)N(C)C)cc1 (configuration not stated)	12	2%	-8%	8%	-19%
CCOC(=O)c1cccc(NC2c3ccccc3C(=O)N2Cc2ccco2)c1 (configuration not stated)	0	-11%	6.5µM*	-12%	12µM*
NNC(=O)CN1C(=O)CN=C(c2ccccc2)c2cc(Br)ccc21	x	11%	-9%	9%	2%
O=C(NCC1=C(c2ccc3ccccc3c2)C[C@@H]2CC[C@H]1N2Cc1ccco1)c1ccc([N+](=O)[O-])cc1	-71*	u	16µM*	-20%	u
COc1ccccc1NC(=O)c1oc2ccccc2c1NC(=O)c1ccccc1C(F)(F)F	x	x	5.2µM*	x	3.7µM*
Clc1ccc(C2CC3CCC2N3)cn1 (configuration not stated)	x	x	-2%	x	-10%
O=C1Nc2ccccc2/C1=C/c1cnc[nH]1	-25	u	18µM*	-7%	u
Cc1ccc2oc(-c3ccc(Cl)cc3)c(O)c(=O)c2c1	x	x	16µM*	x	21µM*
CC(C)[C@@]1(NC(=O)[C@H]2CC3c4cccc5[nH]cc(c45)C[C@H]3N(C)C2)O[C@@]2(O)C3CCCN3C(=O)[C@@H](Cc3ccccc3)N2C1=O (some centres not stated)	x	x	15µM*	x	15µM*
COc1ccccc1C(=O)Nc1ccc2c(c1)CC1(C(=O)N(C)C(=O)N(C)C1=O)C1CCCN21 (configuration not stated)	26	-2%	-16%	-4%	u
C[C@H](CO)N1C[C@H](C)[C@H](CN(C)S(=O)(=O)c2ccccc2)Oc2ccc(NC(=O)NC3CCCCC3)cc2CC1=O	u	-15%	u	-6%	u
CCOc1ccc(CCNC(=O)c2ccc(CS(=O)(=O)c3ccccc3C)o2)cc1OCC	x	x	15µM*	x	u
SMILES	IL1B secr inh	HT1080 IDH1KD tx	DT40 TDP1 no CPT	HT1080NT lethal	TDP1 cell CPT
COc1ccccc1N1CCN(Cc2ccc(F)cc2)CC1	4	-8%	-29%	1%	-24%
CN(C)c1ccc(N=O)cc1	x	x	5µM*	x	0.56µM*
CCCCn1c(=O)c(C(=O)Nc2ccc(C)cn2)c(O)c2ccccc21	14	8%	9.2µM*	3%	13µM*
O=[N+]([O-])c1cccc(C2N3CCCN23)c1 (configuration not stated)	6	10%	0%	9%	-6%
COC(=O)C1=C(N)OC(C)=C(C(C)=O)C12C(=O)N(C)c1ccccc12 (configuration not stated)	2	0%	21µM*	6%	u
C=C1[C@@H](OC(C)=O)[C@]23C[C@@H]1[C@@H](OC(C)=O)CC2[C@]12C4C[C@H]3[C@H]1N(CC)C[C@]4(C)CC[C@@H]2O (some centres not stated)	-12	2%	-13%	-2%	2%
CCOC(=O)[C@]12Cc3cc(OC)ccc3[C@H]1N(C(C)C)C(=O)c1cc(OC)ccc12	-117*	21µM*	18µM*	21µM*	21µM*
O=[N+]([O-])c1ccc(CNCCc2ccccc2)cc1	0	0%	u	-4%	-22%
Cc1cc(C)c(OCC(=O)Nc2cccc(NC(=O)c3ccco3)c2)c(Br)c1	-55*	u	13µM*	u	23µM*
CCOc1ccc(NC(=O)c2ccc(NC(=O)COC(=O)Cc3ccccc3)cc2)cc1	-12	-2%	-2%	0%	-6%
COc1cc(C2SCC(=O)Nc3c2c(C)nn3-c2ccccc2)cc(OC)c1OC (configuration not stated)	14	1%	-9%	-4%	-20%
Cn1cccc1/C=C1/C(=O)NC(=O)N(Cc2ccc(F)cc2)C1=O	43	-16%	9.2µM*	u	12µM*
CCc1ccc(OCCCN=C(C)c2c(O)n(C)c(=O)n(C)c2=O)cc1	15	u	18µM*	-6%	13µM*
CN(C(=O)c1ccc(Cl)nc1)C1(c2ccccc2Cl)CCCCC1=O (configuration not stated)	31	-13%	-22%	-8%	-18%

Assay outcomes: PubChem BioAssay, National Center for Advancing Translational Sciences (NCATS)
